This passage reports Potency and activity change, positive = activation results from PubChem BioAssay (Tox21).

A number with no mark means an inactive call. Results filed as inconclusive are left out. Activity calls are given as the source filed them. Unless noted, calls come from the whole dose curve; as a rule, active = well fitted curve in the direction sought with a large enough effect in the repeat runs; inconclusive = weak or mixed curves; inactive = no such curve, though single readings can be large; an effect the other way counts as inactive or inconclusive.

Test [1] is described as follows: qHTS assay to identify small molecule agonists of the constitutive androstane receptor (CAR) signaling pathway - cell viability counter screen (AID 1224836). Note: nearly all actives have a fitted effect of over 45% in size. Note: potency is the fitted concentration of half-maximal effect. The essentials:
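Fluorescence from CellTiter-Fluor indicates live cells after 23 h exposure. The human hepatoma line expresses hCAR and a CYP2B6-2.2kb reporter. Incubation medium contains 0.75 uM PK11195 (final).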
On the technique in general: Quantitative high-throughput screening tests each substance at several concentrations.

For test [2], the target named is Nuclear receptor subfamily 1 group I member 3 (Homo sapiens) (UniProt Q14994). The test is described as follows: qHTS assay to identify small molecule antagonists of the constitutive androstane receptor (CAR) signaling pathway (AID 1224838).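 Note: HepG2 cells stably expressing hCAR with CYP2B6 luciferase reporter stimulated by CITCO; nearly all actives have a fitted effect of over 40% in size.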 Note: potency is the fitted concentration of half-maximal effect. In outline:
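Antagonist mode used CITCO at a final 50 nM to activate CAR in human hepatoma HepG2 cells carrying stable hCAR and a 2.2 kb CYP2B6 promoter-luciferase construct. Compounds were tested at 15 concentrations over 24 h, with luminescence as the end point.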

The target is the same in test [3]. Kind of test: qHTS assay to identify small molecule agonists of the constitutive androstane receptor (CAR) signaling pathway (AID 1224839). Note: nearly all actives have a fitted effect of over 15% in size. The essentials:
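Stable hCAR/CYP2B6-2.2kb HepG2 line in DMEM with 10% FBS; compounds (15 concentrations) and 0.75 uM PK11195 final, 24 h at 37 C/5% CO2, then ONE-Glo luminescence after 30 min.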

A short description of test [4]: qHTS assay to identify small molecule antagonists of the estrogen related receptor signaling pathway with the pleiotropic PPARgamma coactivator (PGC) from Tox21 10K library - cell viability counter screen (AID 1224840; active = well fitted cell-killing curve with a large enough effect in the repeat runs, not every such curve was filed as active; note: nearly all actives have a fitted effect of over 40% in size; note: potency is the fitted concentration of half-maximal effect). In outline:
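Multiplexed viability counter screen in the PGC/ERR cell line: cells treated with DMSO-dissolved compounds for 17.5 hours at 37 C, then viability measured as CellTiter-Fluor fluorescence.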

A short description of test [5]: qHTS assay to identify small molecule agonists of the hypoxia (HIF-1) signaling pathway - cell viability counter screen (AID 1224844; calls by dose curve; note: nearly all actives have a fitted effect of over 50% in size; note: potency is the fitted concentration of half-maximal effect). The essentials:
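Cytotoxicity was measured in parallel with the HRE-driven beta-lactamase readout: after 17 hrs of compound exposure at 37C, HRE-bla ME-180 cells received CellTiter-Glo and luminescence was recorded 30 min later.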

The nature of test [6]: qHTS assay to identify small molecule agonists of H2AX (AID 1224845; active = well fitted activation curve with a large enough effect in the signal ratio in the repeat runs, not every such curve was filed as active; the % refers to the signal ratio; note: potency is the fitted concentration of half-maximal effect). The essentials: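 Wild-type CHO-K1 cells plated overnight, then exposed 3 hr at 37C to compounds at 15 concentrations (0.76% DMSO). Lysed, then HTRF anti-pH2AX(S139)-cryptate/anti-H2AX-d2 detection after 24 hr at room temperature; emissions 665 and 620 nm.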
The nature of test [7]: qHTS assay to identify small molecule agonists of the hypoxia (HIF-1) signaling pathway (AID 1224846; active = well fitted activation curve with a large enough effect in the signal ratio in the repeat runs, not every such curve was filed as active; the % refers to the signal ratio). The essentials:
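Compounds from the Tox21 10K library, dissolved in DMSO, are tested for induction of a hypoxia response element–controlled beta-lactamase reporter in ME-180 cells. Exposure lasts 17 hrs at 37C after a 5 hr settling period, followed by CCF4-AM FRET substrate.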

The nature of test [8]: qHTS assay to identify small molecule agonists of H2AX - cell viability counter screen (AID 1224847; calls by dose curve; note: nearly all actives have a fitted effect of over 30% in size; note: potency is the fitted concentration of half-maximal effect). In outline: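 Viability of CHO-K1 (wild type) cells after 3 hr compound exposure was measured by CellTiter-Glo luminescence.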
Test [9] can be described thus: qHTS RealTime-Glo MT Cell Viability Assay in HepG2 cells - 24 hour (AID 1224867). Note: nearly all actives have a fitted effect of over 50% in size. Note: potency is the fitted concentration of half-maximal effect. The essentials:
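qHTS, HepG2, 600 cells/well, RealTime-Glo (NanoLuc + prosubstrate) added with cells; 5 h preincubation; DMSO compound addition; 37 C; luminescence at 0/8/16/24/32/40 h.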

The nature of test [10]: A CellTox Green Cytotoxicity Assay to monitor cytotoxicity in HEK293 cells - 0 hour (AID 1224869). Note: nearly all actives have a fitted effect of over 50% in size. The essentials:
(§1)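 Cells (HEK293, 600/well) and dye reagent are dispensed together. After 5 h at 37 C, 23 nL compound is pinned in. Plates stay at 37 C for 40 h with fluorescence read at 0h, 8h, 16h, 24h, 32h and 40h.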

Test [11] can be described thus: A CellTox Green Cytotoxicity Assay to monitor cytotoxicity in HEK293 cells - 40 hour (AID 1224871). Note: nearly all actives have a fitted effect of over 45% in size. Note: potency is the fitted concentration of half-maximal effect. The essentials: as §1
Test [12] in a line: qHTS RealTime-Glo MT Cell Viability Assay in HEK293 cells - 16 hour (AID 1224872). Note: nearly all actives have a fitted effect of over 50% in size. Note: potency is the fitted concentration of half-maximal effect. The essentials:
(§2)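 Assay medium contained NanoLuc luciferase plus cell-permeant prosubstrate, added with HEK293 cells at 600 cells/well. After 5 h at 37 C/5% CO2 compounds were added; plates stayed at 37 C for 40 h with serial luminescence reads.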

A short description of test [13]: qHTS assay to identify small molecule antagonists of the constitutive androstane receptor (CAR) signaling pathway - cell viability counter screen (AID 1224837). Note: nearly all actives have a fitted effect of over 45% in size. Note: potency is the fitted concentration of half-maximal effect. The essentials: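 Viability was measured with CellTiter-Fluor in a HepG2 line carrying stably transfected hCAR and a CYP2B6-2.2kb construct. Cells were exposed for 23 hr at 37 C to 15 compound concentrations with 50 nM CITCO as agonist.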

Test [14] in a line: qHTS assay to identify small molecule antagonists of the estrogen related receptor signaling pathway with the pleiotropic PPARgamma coactivator (PGC) from Tox21 10K library (AID 1224841; call rule not given here; note: potency is the fitted concentration of half-maximal effect). The essentials:
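Steps: plate 2,000 PGC/ERR cells per well; incubate 6 h at 37 C with 5% CO2; transfer compounds from DMSO stocks by pin tool; incubate 18 h at 37 C; add One-Glo; measure luminescence 30 min later.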

Test [15] is described as follows: qHTS assay to identify small molecule agonists of the estrogen related receptor signaling pathway with the pleiotropic PPARgamma coactivator (PGC) from Tox21 10K library (AID 1224842). Note: nearly all actives have a fitted effect of over 15% in size. In outline: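 PGC/ERR reporter cells (NTP line) were seeded 2,000 per well, rested 6 h at 37 C/5% CO2, then pin-dosed with compounds in DMSO for 18 h at 37 C; luciferase read by One-Glo luminescence after 30 min at room temperature.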

The target of test [16] is Thyrotropin receptor (Homo sapiens) (UniProt P16473). The test is described as follows: qHTS assay to identify small molecule agonists of the thyroid stimulating hormone receptor (TSHR) signaling pathway (AID 1224843; calls by dose curve; note: nearly all actives have a fitted effect of over 45% in size; note: potency is the fitted concentration of half-maximal effect). In outline:
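Compounds are titrated over 15 concentrations, in triplicate, onto TSHR-HEK293 cells seeded at 800/well. Plates sit 30 min at room temperature before cAMP-d2 and anti-cAMP cryptate are added; signal is read after a further hour.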

Test [17] can be described thus: qHTS assay to identify small molecule antagonists of the estrogen related receptor (ERR) signaling pathway from Tox21 library (AID 1224848). Note: nearly all actives have a fitted effect of over 50% in size. Note: potency is the fitted concentration of half-maximal effect. In outline:
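First, 2,000 ERR cells per well were plated and held 6 h at 37 C/5% CO2. Next, compounds in DMSO were pinned in and left 18 h at 37 C. Finally, ONE-Glo was added and luminescence read after 30 min at room temperature.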

Test [18] in a line: qHTS RealTime-Glo MT Cell Viability Assay in HepG2 cells - 40 hour (AID 1224870). Note: nearly all actives have a fitted effect of over 50% in size. Note: potency is the fitted concentration of half-maximal effect. In outline: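 HepG2 cells mixed with RealTime-Glo MT reagents (NanoLuc plus cell-permeant prosubstrate) were seeded at 600 cells/well, incubated 5 h at 37 C/5% CO2, then pinned with compounds in DMSO; nonlytic luminescence tracked viability during 40 h treatment.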
Test [19] in a line: qHTS assay to identify small molecule agonists of the estrogen related receptor (ERR) signaling pathway from Tox21 library (AID 1224849; calls by dose curve; note: nearly all actives have a fitted effect of over 15% in size). The note with it: ERR reporter cell line, ONE-Glo luciferase, 18 h; at 92.4 µM (top of the series) unless noted. The essentials: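 Cells carrying the ERR reporter were plated and allowed to settle for 6 h, exposed to library compounds for 18 h at 37 C, then lysed with ONE-Glo and luminescence measured.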

Test [20] can be described thus: qHTS RealTime-Glo MT Cell Viability Assay in HEK293 cells - 32 hour (AID 1224868). Note: nearly all actives have a fitted effect of over 50% in size. Note: potency is the fitted concentration of half-maximal effect. In outline: as §2
% is set by controls: 0 for no effect and ±100 for the full control effect.

Chain of Nuclear receptor subfamily 1 group I member 3 (Homo sapiens) (Q14994 whole entry, looked up): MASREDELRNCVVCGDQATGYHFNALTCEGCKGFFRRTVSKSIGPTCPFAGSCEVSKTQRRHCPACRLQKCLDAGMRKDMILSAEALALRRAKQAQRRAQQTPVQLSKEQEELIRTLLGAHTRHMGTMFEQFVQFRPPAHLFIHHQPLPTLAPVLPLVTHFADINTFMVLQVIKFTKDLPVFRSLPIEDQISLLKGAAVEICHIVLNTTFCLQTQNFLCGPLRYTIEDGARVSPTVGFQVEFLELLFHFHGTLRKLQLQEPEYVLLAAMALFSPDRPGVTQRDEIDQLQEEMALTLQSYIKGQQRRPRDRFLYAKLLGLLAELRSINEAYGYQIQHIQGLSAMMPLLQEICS
Chain of Thyrotropin receptor (Homo sapiens) (P16473 whole entry, looked up): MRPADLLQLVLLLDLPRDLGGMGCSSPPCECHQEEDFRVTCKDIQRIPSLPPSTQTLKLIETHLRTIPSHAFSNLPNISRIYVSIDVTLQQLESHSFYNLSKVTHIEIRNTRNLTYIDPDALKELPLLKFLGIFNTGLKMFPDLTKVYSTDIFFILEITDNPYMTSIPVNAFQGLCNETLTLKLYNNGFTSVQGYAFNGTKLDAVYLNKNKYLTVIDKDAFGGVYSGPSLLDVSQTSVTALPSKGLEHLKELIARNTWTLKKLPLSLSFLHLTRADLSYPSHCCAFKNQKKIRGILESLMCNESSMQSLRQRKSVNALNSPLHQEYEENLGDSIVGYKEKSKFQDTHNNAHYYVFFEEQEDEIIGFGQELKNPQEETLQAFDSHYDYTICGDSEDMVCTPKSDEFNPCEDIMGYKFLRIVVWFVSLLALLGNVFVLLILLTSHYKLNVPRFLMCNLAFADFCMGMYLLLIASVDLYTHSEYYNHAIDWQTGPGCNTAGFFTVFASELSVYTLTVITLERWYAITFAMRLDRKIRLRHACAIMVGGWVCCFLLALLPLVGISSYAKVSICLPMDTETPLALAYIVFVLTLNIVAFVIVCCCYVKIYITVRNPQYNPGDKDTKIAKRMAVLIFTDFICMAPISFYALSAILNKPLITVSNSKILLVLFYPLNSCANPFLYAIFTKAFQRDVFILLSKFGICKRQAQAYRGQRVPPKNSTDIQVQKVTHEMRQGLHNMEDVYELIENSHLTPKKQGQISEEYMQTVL

Turning to `CN(C)c1ccc(SC#N)cc1`, the Potency result in [1], in test [3], in test [4], in test [5], in test [6] and in [7] was “inactive” throughout. Further, the Potency entry in test [8], in test [9], in test [10], in test [11] and in test [12] was “inactive” each time. In test [2], the Potency was 27.3 µM (active).

With `C[C@H]1[C@H]2CC[C@H]3[C@@H]4CC=C5C[C@@H](N(C)C)CC[C@]5(C)[C@H]4CC[C@]23CN1C`, the Potency entry in test [13], in [2], in test [3], in test [4], in test [14] and in test [15] was “inactive” each time. Besides, the Potency entry in test [16], in [5], in [6], in [7], in test [8] and in test [17] was “inactive” in each case. Besides, the Potency entry in test [9], in test [10], in test [18], in test [11] and in test [12] was “inactive” each time.

Regarding `COc1cc(-c2ccc(N=C=O)c(OC)c2)ccc1N=C=O`, the Potency entry in [13], in test [2], in test [3], in test [4], in [14] and in test [15] was “inactive” throughout. Further, the Potency entry in test [6], in test [8], in [17], in test [9], in test [20] and in [10] was “inactive” throughout. Further, the Potency result in test [18], in [11] and in [12] was “inactive” throughout. Moreover, the activity change, positive = activation in test [19] was -0.106% [at 42.5 µM].

In the case of `C=CC(=O)OCCn1c(=O)n(CCOC(=O)C=C)c(=O)n(CCOC(=O)C=C)c1=O`, the Potency in test [13] was 19.3 µM (active); in test [2] it was 24.3 µM (active); in [4] it was 15.4 µM (active); in [14], 15.4 µM (active); in [5], 12.3 µM (active); in test [6] it was 25.3 µM (active). Moreover, the Potency in test [9] was 21.9 µM (active); in [20] it was 11 µM (active); in test [11], 21.9 µM (active); in test [12] it was 11 µM (active). For the same molecule, the Potency result in test [3], in test [15], in test [17] and in test [10] was “inactive” each time. Besides, the activity change, positive = activation in test [19] is -78.2%.

As for `N=C1N=C(N)c2cc3ccccc3cc21`, the Potency was 24.3 µM (active) in test [1]; 27.3 µM (active) in test [4]; 6.86 µM (active) in test [16]; 15.5 µM (active) in test [5]; 127 µM (active) in test [8]; 68.6 µM (active) in test [17]. In addition, the Potency in [9] was 47.6 µM [cytotoxic] (active); in test [18], 24.5 µM [cytotoxic] (active); in test [11], 54.9 µM (active); in test [12], 27.5 µM (active). The Potency entry in test [14] and in test [10] was “inactive” in each case. Moreover, the activity change, positive = activation in test [19] is 2.31% (active).

As for `CCOc1nc2cccc(C(=O)OC(C)OC(=O)OC3CCCCC3)c2n1Cc1ccc(-c2ccccc2-c2nn[nH]n2)cc1` (configuration not stated), the Potency result in test [13], in test [2], in test [3], in [15], in test [16] and in test [10] was “inactive” throughout. The Potency was 43.2 µM (active) in test [4]; 54.4 µM (active) in [14]; 19.5 µM (active) in [5]; 45 µM (active) in test [6]; 63.5 µM (active) in test [8]; 34.3 µM (active) in test [17]. For the same molecule, the figures for the Potency in [11] and in test [12] were 30.9 µM (active) and 11 µM (active), respectively. The activity change, positive = activation in test [19] is -65.4%.

With `Cc1cc(O)c(C(C)(C)C)cc1C(C)(C)C`, the Potency in test [1] was 61.1 µM (active); in test [4], 48.6 µM (active); in test [5], 43.6 µM (active); in test [6], 89.8 µM (active); in test [8], 50.5 µM (active); in test [17], 61.1 µM (active). Also, the Potency in test [9] was 43.6 µM (active); in [20], 17.4 µM (active); in test [11], 24.5 µM (active); in test [12], 19.5 µM (active). Further, the Potency result in test [3], in test [15] and in test [10] was “inactive” in each case. Besides, the activity change, positive = activation in test [19] was -68.9%.
